# Source: PubChem (National Center for Advancing Translational Sciences (NCATS))
# BAZ2B inh: inhibitors of human BAZ2B bromodomain; AlphaScreen BAZ2B-H3K14Ac peptide displacement; Q9UIF8; AID 504333; Potency, µM (highest dose often 114 µM), inactives show at the top dose activity change, negative = inhibition, most hits filed as inhibitors; actives 4.4% (n = 360,000); further: on the % scale 0 is the no-effect control and ±100 the full control effect; nearly all actives have a fitted effect of over 60% in size
#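 Multi-concentration screen (max 110 uM) measuring displacement of acetylated histone H3 peptide from BAZ2B by AlphaScreen, using 50 nM protein, 50 nM peptide and 10 ug/mL streptavidin donor plus Ni-chelate acceptor beads.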
# HP1b chromo inh: blocks HP1-beta chromodomain binding to methylated histone tails; P83916; AlphaScreen HP1-beta / biotin-H3K9me3 peptide binding; Potency, µM (top dose mostly 114 µM), without a hit: top-dose activity change, negative = inhibition, usual class: inhibitors; actives 0.56% (n = 390,000); AID 540317; further: nearly all actives have a fitted effect of over 70% in size
# Target sequence (P83916 whole entry, looked up): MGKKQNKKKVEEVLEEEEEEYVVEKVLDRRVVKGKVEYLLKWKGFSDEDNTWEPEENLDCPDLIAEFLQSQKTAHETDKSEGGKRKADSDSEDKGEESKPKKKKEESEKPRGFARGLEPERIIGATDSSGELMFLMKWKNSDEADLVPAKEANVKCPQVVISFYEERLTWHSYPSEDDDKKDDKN
#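 AlphaScreen: HP1-beta (50 nM) preformed 30 min with biotin-H3(1-18)K9me3 peptide (50 nM) in PBS pH 7.4, 0.01% Tween-20. Compound added for 30 min at RT, then streptavidin donor/nickel chelate acceptor beads (10 ug/mL) for 30 min.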
# G9a block: inhibitors of human histone lysine methyltransferase G9a | G9a H3K9 monomethylation, AlphaScreen, 2 h | Potency, µM (top dose mostly 102 µM), inactives show top-dose activity, negative = inhibition, usual class: inhibitors | actives 8.8% (n = 350,000) | AID 504332; further: on the % scale 0 is the no-effect control and ±100 the full control effect; nearly all actives have a fitted effect of over 75% in size
# Target sequence (Q96KQ7 913-1193 limits assumed): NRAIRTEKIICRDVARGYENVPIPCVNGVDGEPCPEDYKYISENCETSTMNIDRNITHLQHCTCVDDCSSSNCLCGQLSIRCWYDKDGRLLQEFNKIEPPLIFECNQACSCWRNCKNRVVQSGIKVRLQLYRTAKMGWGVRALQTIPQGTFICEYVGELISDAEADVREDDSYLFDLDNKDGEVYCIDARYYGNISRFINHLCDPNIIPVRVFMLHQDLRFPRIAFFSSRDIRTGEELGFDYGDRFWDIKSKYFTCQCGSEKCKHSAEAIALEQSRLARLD
#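 Step 1: enzyme (final 20 nM) with compound, 15 min RT. Step 2: substrate peptide 500 nM and SAM 20 uM, 2 h RT. Step 3: anti-H3K9me1 antibody and AlphaScreen beads, 10 min, then plate read.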
# L3MBTL1 inh: L3MBTL1 (human) inhibition | AlphaScreen L3MBTL1–H3K9me1 peptide binding | Potency, µM (titrated, usually from 57.1 µM), for inactives: at the highest dose activity, negative = inhibition, actives largely listed as inhibitors | actives 0.66% (n = 230,000) | AID 485360 | Q9Y468; further: on the % scale 0 is the no-effect control and ±100 the full control effect; nearly all actives have a fitted effect of over 60% in size
#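 L3MBTL1 (50 nM) pre-complexed 30 min with biotinylated H3(1-15)K9me1 peptide (75 nM), then compounds added for 30 min at room temperature; AlphaScreen streptavidin donor/nickel chelate acceptor beads (10 ug/mL final) read after 30 min dark incubation.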
# JMJD2A Tudor inh: blocks the human JMJD2A Tudor domain | actives 4.4% (n = 390,000) | AID 504339 | AlphaScreen JMJD2A-Tudor / H3K4me3 peptide binding | O75164 | Potency, µM (top dose mostly 114 µM), without a hit: at the highest dose activity change, negative = inhibition, most hits filed as inhibitors; further: on the % scale 0 is the no-effect control and ±100 the full control effect; nearly all actives have a fitted effect of over 50% in size
# Sfp PPTase inh: Sfp phosphopantetheinyl transferase inhibition; Q9F4F7; Biochemical Sfp PPTase activity, qHTS; Potency, µM, for inactives: largest response in the series, negative = inhibition, usual class: inhibitors; actives 3.5% (n = 310,000); AID 1490;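 further: the enzyme is Sfp with the accession as filed and its product quenches rhodamine fluorescence; 0% = enzyme reaction without inhibitor and -100% = no enzyme wells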
#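 Fluorescence-quenching assay with 15 nM Sfp, 5 uM rhodamine-CoA and 12.5 uM BHQ-2-labelled ybbR peptide in pH 7.6 Hepes/MgCl2 buffer. Enzyme was pre-incubated with compound for 15 min at room temperature. Rate was taken from the 30-min fluorescence change (525/598 nm).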
# * marks the source's active call; other numbers are inactive results; ? = inconclusive; · = not tested or not shown; ! = a repeat was not active; [ ] = remark or other dose. A selection: hits, their analogues and other compounds. The true share with any hit is near 12%. The call rests on the fitted dose curve; in most records, active means well fitted curve in the direction sought with a large enough effect; inconclusive means small, poorly fitted or top-dose-only effect, or another doubt; inactive means no such curve, though single readings can be large; an effect the other way counts as inactive or inconclusive. Potency means the concentration at half of the fitted maximal effect.
SMILES,BAZ2B inh,HP1b chromo inh,G9a block,L3MBTL1 inh,JMJD2A Tudor inh,Sfp PPTase inh
CCn1c(-c2cc(Br)ccc2O)n[nH]c1=S,·,20.6%,·,·,12.6µM*,·
CCOC(=O)CSc1n[nH]c(NC(=O)NC(C)C)n1,2.4%,15.5%,·,12.1%,-9.7%,5.1%
Cc1cc(C(=O)NCCc2ccc(S(=O)(=O)NC(=O)NN3CCCCCC3)cc2)no1,·,·,-0.3%[59 µM],·,·,?
CCOc1ccc(-c2n[nH]c3c2C(c2cccs2)N(c2ccc(Br)cc2)C3=O)cc1 (stereo unspecified),·,16.1%,1.5%[59 µM],·,-20.0%,·
CN1CCCN(Cc2cccc3ccccc23)CC1,56.2µM*,?,·,-6.7%,25.1µM*,-29.8%
CCC(=O)NCCCNc1nc2c(C)cccc2cc1C#N,-0.4%,10.6%,35.5µM*,9.7%,-13.1%,?
N#CC(c1ccccc1)c1ccc2c(C(F)(F)F)cc(C(F)(F)F)nc2n1 (stereo unspecified),10µM*,14.1µM*,10µM*,·,44.7µM*,7.7%
COc1ccc(NC(=O)Cn2c(=O)n(Cc3ccco3)c(=O)c3cc(OC)c(OC)cc32)cc1,3.8%,32.0%,18.4%[59 µM],·,-3.1%,·
CCOc1ccc(CNC(=O)c2ccc3c(c2)N(CC)CCS3)cc1,-1.0%,39.5%,16.6%,-0.5%,-7.5%,10.6%
CCCCOc1ccc(-c2nnc(-c3ccncc3)o2)cc1,9.3%,19.1%,12.5%,1.6%,-9.5%,-4.6%
COc1ccc(C2Nc3ccccc3NC3=C2C(=O)CC(C)(C)C3)cc1O (stereo unspecified),-1.2%,-5.2%,-16.2%,-4.3%,12.6µM*,15.8%
Cc1cc(N/N=C/c2ccccc2Br)nc2ccccc12,-2.5%,26.6%,30.5%,13.5%,-31.9%,?
CCCCN(CC)Cc1ccc(CNC(=O)Nc2ccc(F)cc2)o1,-0.4%,15.2%,8.7%[12.7 µM],·,-9.2%,-2.7%
CC(C)(C)c1cc(NCCCn2ccnc2)n2ncc(-c3ccccc3)c2n1,56.2µM*,10.2%,?,-9.4%,?,-10.6%
COc1ccc(C2C=C3CNS(=O)(=O)C3CC2OC(=O)c2ccc(C(F)(F)F)cc2)cc1 (stereo unspecified),·,24.1%,·,·,-28.3%,4.6%
O=C(CSc1cccc[n+]1[O-])Nc1cc2c(cc1Cl)C(=O)c1ccccc1C2=O,?,6.1%,7.94µM*,12.2%,?,?
CC(C)(C)C(=O)OCOP(=O)(OCOC(=O)C(C)(C)C)C(C)(Oc1ccc(O)cc1)P(=O)(OCOC(=O)C(C)(C)C)OCOC(=O)C(C)(C)C,·,·,3.55µM*,·,·,?
O=S(=O)(c1ccc2c(c1)N(Cc1ccc(Cl)cc1)C1CCCN21)N1CCOCC1 (stereo unspecified),-1.1%,1.2%,50.1µM*,1.0%,-14.6%,0.6%
O=C(CC1C(=O)NCCN1Cc1ccc(F)cc1)NCCOc1cccnc1 (stereo unspecified),-1.2%,30.1%,·,-3.0%,1.7%,-6.8%
C#CCOCCOCCOCCNc1nc(N2CCN(C(=O)Cn3cc(CCCN=C(N)N)nn3)CC2)nc(N2CCN(C(=O)Cn3cc(CC(C)O)nn3)CC2)n1 (stereo unspecified),·,41.0%,·,·,-2.1%,·
O=C(CN1c2ccccc2Sc2ccccc21)NNC(=S)Nc1ccc(Cl)cc1Cl,-5.2%,12.5%,65.6%[59 µM],-5.6%,-23.0%,11.1%
CCC12CCCN3CCc4c(n(c5ccccc45)C(O)(C(=O)OC)C1)C32 (stereo unspecified),-26.2%,-3.2%,50.1µM*,?,-29.9%,-17.2%
Cn1c(C(=O)NCc2ccc(Cl)cc2)cc2c(=O)n(C)c3ccccc3c21,-2.6%,21.0%,-31.7%[59 µM],·,-2.7%,·
COc1ccc(N2CCN(C(=O)c3cn(C4CCCCC4)c(=O)c4c3c3ccccc3n4C)CC2)cc1,7.08µM*,?,10µM*,·,?,·
O=C(O)c1ccc(NC(=S)Nc2ccc(S(=O)(=O)Nc3ccccn3)cc2)cc1,·,-17.4%,·,·,-13.8%,·
SMILES,BAZ2B inh,HP1b chromo inh,G9a block,L3MBTL1 inh,JMJD2A Tudor inh,Sfp PPTase inh
CCn1c(-c2cc3ccccc3cc2O)n[nH]c1=S,-34.1%,10.9%,?,·,?,-1.2%
CN(CCC(=O)c1ccccc1)CCC(=O)c1ccccc1,4.8%,14.4%,31.6µM*,·,-11.2%,10.6%
COC(=O)c1cccc(C23CC4(C2)[C@H](CN(CC2CCCCC2)[C@@H]4c2ccccc2)C3c2ccc(C(F)(F)F)cc2)c1 (stereo partly specified),·,·,·,·,·,15.2%
Oc1ccc(-c2csc(Nc3ccccn3)n2)c(O)c1,-12.1%,13.8%,44.7µM*,-15.3%,-26.2%,?
COc1ccc(N2CCN(CC(O)COc3c(OC)cccc3OC)CC2)cc1 (stereo unspecified),79.4µM*,6.2%,35.5µM*,·,56.2µM*!,-2.4%
Cc1ccc2nc3c(cc2c1)CN(Cc1ccco1)C(=NCC1CCCO1)S3 (stereo unspecified),-8.6%,?,?,4.6%,56.2µM*,?
COc1ccc([N+](=O)[O-])cc1NC(=O)CC1SC(=Nc2cccc(C)c2C)N(/N=C/c2cccc(OC)c2OC)C1=O (stereo unspecified),-22.3%,-14.3%,35.5µM*,-7.3%,-29.0%,16.7%
CCCNc1nc2c(c(=O)[nH]c(=O)n2C)n1Cc1ccc(F)cc1,8.5%,37.5%,1.0%,0.6%,-16.6%,18.7%
CCOc1ccc(CN(C)c2ccc(S(=O)(=O)N3CCN(C)CC3)cc2[N+](=O)[O-])cc1OC,?,-15.6%,-8.9%[12.7 µM],-12.5%,?,·
CNC(=S)Nc1cc(S(=O)(=O)Nc2cc(Cl)ccc2Cl)ccc1N1CCCC1,-38.2%,-8.1%,50.1µM*,·,?,-9.0%
COC(=O)c1ccc(-n2c(C)cc(C(=O)CSc3cccc[n+]3[O-])c2C)cc1,-25.7%,17.3%,50.1µM*,2.7%,-24.2%,11.5%
Nc1cc(C(=O)N2CCN(c3ccc([N+](=O)[O-])cc3)CC2)ccc1N1CC2CC(C1)c1cccc(=O)n1C2 (stereo unspecified),-33.6%,0.9%,?,·,?,-1.4%
CCCCC(CCC(=O)O)(C(=O)OCC)c1csc(Nc2ccc(OCC)cc2)n1 (stereo unspecified),?,2.0%[57 µM],31.6µM*,-20.7%,-32.2%,?
COC(=O)c1ccc(C(NC(=O)OCc2ccccc2)/C(F)=C/[C@@H](C)C(=O)N[C@@H](CO)Cc2ccccc2)cc1 (stereo partly specified),·,·,·,·,·,32.8%
Cc1cc(C(=O)OCC(=O)NCCC(C)C)c2ccccc2n1,29.6%,28.5%,-6.4%[12.7 µM],48.0%,-3.5%,6.4%
c1cc2c(cc1Nc1nc(-c3ccc4c(c3)OCO4)cs1)OCCO2,?,-0.1%,?,-0.3%,-32.4%,-83.2%
CC(=O)Nc1cccc(NC(=O)CSc2ccc(-c3sc(-c4ccccc4)nc3C)nn2)c1,0.7%,32.6%,4.6%[59 µM],·,-7.7%,·
C#CCOCCOCCOCCNc1nc(N2CCN(C(=O)Cn3cc(CCO)nn3)CC2)nc(N2CCN(C(=O)[C@H](C(C)C)n3cc(CCO)nn3)CC2)n1,?,11.3%,44.7µM*,8.4%,-18.1%,-11.6%
CN(C)CCCNC(=S)N(CCN(C)C)Cc1cc2cc3c(cc2[nH]c1=O)OCCO3,7.8%,50.6%,?,1.3%,-18.5%,1.2%
CCNC(=S)Nc1ccc(Cl)cc1Cl,-0.6%,32.3%,10.4%[59 µM],9.7%,-1.4%,20.1%
